35 compounds from PubChem BioAssay AID651947 (Broad Institute, 2012) can be followed below.

Results with a measured potency or affinity are listed apart. Records with an inconclusive call do not appear. Values without a mark were called inactive.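 How the source made its calls: active means luminescence drop in HepG2 cells whose fitted half-effect dose is at most twice the top valid dose; inconclusive means flat curve with 30 to 70% signal loss, or unreliable fit; inactive means the rest.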

The assay is described as follows: cytotoxicity in HepG2 cells, dose response, cytotoxicity control, cell-based, plate reader, dry powder (AID 651947). Particulars: HepG2 viability, ATP luminescence (CellTiter-Glo), 48 h, active compounds read low; at 26 µM unless noted. (ATP-based viability assays read luminescence as a measure of living cells.)
`FC(F)(F)Oc1ccc(-c2nnc(SCc3ccccc3)o2)cc1`: the max activity was 21.1% [at 12 µM].
With `CS(=O)(=O)c1ccccc1CSc1nnc(-c2ccccc2)o1`, the max activity is -12.5% [at 12 µM].
As to `N#Cc1ccccc1CSc1nnc(-c2ccccc2)o1`, the max activity is 22.9% [at 3 µM].
Regarding `COCCOCCSc1nnc(-c2ccccc2)o1`, the max activity is -8.39% [at 1.6 µM].
Regarding `c1ccc(Cn2cc(CSc3nnc(C4CCC4)o3)nn2)cc1`, the max activity was -18.3% [at 0.38 µM].
On to `c1ccc(-c2nnc(SCCN3CCCC3)o2)cc1`, for which the max activity is -61.1% [at 0.8 µM].
As for `c1ccc(CSc2nnc(-c3cnco3)o2)cc1`, the figure is -31.7% [at 12 µM].
On to `c1ccc(CSc2nnc(-c3cccs3)o2)cc1`, for which the max activity was -27.2% [at 12 µM].
Consider `c1ccc(-n2cc(CSc3nnc(C4CCCC4)o3)nn2)cc1`, for which the max activity is 20.3% [at 0.38 µM].
As to `Cc1cccc(CSc2nnc(-c3ccccc3)o2)c1`, the max activity is -51.5% [at 0.195 µM].
On to `Clc1ccc(CSc2nnc(-c3ccccc3)o2)cc1`, for which the max activity is -22.7% [at 0.8 µM].
In the case of `c1ccc(CSc2nnc(-c3ccncc3)o2)cc1`, the max activity was -43.6% [at 0.38 µM].
On to `Cc1ccc(-c2nnc(SCc3ccccc3)o2)cc1`, for which the max activity was 15.2% [at 3 µM].
On to `O=C(Cc1ccccc1)c1nnc(-c2ccccc2)o1`, for which the max activity was -24.7% [at 0.8 µM].
Turning to `FC(F)(F)Oc1ccccc1-c1nnc(SCc2ccccc2)o1`, the max activity is -9.41% [at 6 µM].
The figure for `Cc1nnc(SCc2ccccc2)o1` is -55.2% [at 0.195 µM]; for `FC(F)(F)c1ccccc1-c1nnc(SCc2ccccc2)o1` it is 15.6% [at 1.6 µM].
Turning to `c1ccc(-c2nnc(SCc3ccncc3)o2)cc1`, the max activity was -21.6% [at 0.38 µM].
Regarding `c1ccc(CNc2nnc(-c3ccccc3)o2)cc1`, the max activity is 25.5% [at 0.195 µM].
Consider `Brc1cccc(-c2nnc(SCc3ccccn3)o2)c1`, for which the max activity was -18% [at 1.6 µM].
As for `Fc1cccc(-c2nnc(SCc3ccccn3)o2)c1`, the max activity was 26.1% [at 12 µM].
Turning to `COc1cccc(-c2nnc(SCc3ccccn3)o2)c1`, the max activity was 26.5% [at 1.6 µM].
For `c1ccc(CSc2nnc(-c3cccnc3)o2)cc1`, the max activity was -26.9% [at 0.8 µM].
For `c1ccc(-c2ccc(CSc3nnc(-c4ccccc4)o3)cc2)cc1`, the max activity is -30.5% [at 0.38 µM].
With `c1ccc(CNCCSc2nnc(-c3ccccc3)o2)cc1`, the max activity was -50.5% [at 1.6 µM].
As to `FC(F)(F)Oc1cccc(CSc2nnc(-c3ccccc3)o2)c1`, the max activity was 19.6% [at 0.38 µM].
As for `COc1cccc(-c2nnc(SCc3ccccc3)o2)c1`, the figure is 22.1% [at 12 µM]; as for `c1ccc(-c2nnc(SC(c3ccccc3)c3ccccc3)o2)cc1`, -33% [at 0.8 µM]; as for `CS(=O)(=O)c1ccccc1-c1nnc(SCc2ccccc2)o1`, 22.6% [at 3 µM].
As for `Cc1ccc(-c2nnc(SCc3ccccn3)o2)cc1`, the figure is -42.6% [at 0.38 µM]; as for `O=S(Cc1cn(-c2ccccc2)nn1)c1nnc(-c2ccc(Cl)cc2)o1` (stereo not given), -41.8% [at 12 µM].
Take `FC1(F)CN(CCSc2nnc(-c3ccccc3)o2)C1`: the max activity was -36.2% [at 0.8 µM].
Regarding `COc1ccccc1CSc1nnc(-c2ccccc2)o1`, the max activity is -56.1% [at 6 µM].
Take `Clc1ccccc1-c1nnc(SCc2ccccc2)o1`: the max activity is -37.6% [at 6 µM].
Take `Clc1ccc(-c2nnc(SCc3cn(-c4ccccc4)nn3)o2)cc1`: the max activity is -13% [at 3 µM].
